Screening data from PubChem BioAssay.
HP1b binding inh: inhibitors of HP1-beta chromodomain binding to methylated histone tails | AlphaScreen HP1-beta / biotin-H3K9me3 peptide binding | Potency, µM (highest dose often 114 µM), inactives show top-dose activity change, negative = inhibition, hits mostly inhibitors | P83916 | 390,000 tested, 0.56% active; also: nearly all actives have a fitted effect of over 70% in size
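Compound inhibition of the preformed complex between 50 nM HP1-beta and 50 nM biotinylated H3K9me3 peptide was read by AlphaScreen. Buffer was PBS pH 7.4 with 0.01% Tween-20. Incubations ran 30 min at room temperature, with 10 ug/mL donor/acceptor beads.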
G9a inh: G9a (human) methyltransferase inhibition; 350,000 tested, 8.8% active; Q96KQ7; G9a H3K9 monomethylation, AlphaScreen, 2 h; Potency, µM (titrated, usually from 102 µM), inactives show at the top dose activity, negative = inhibition, actives largely listed as inhibitors; AID 504332; also: % is scaled to controls: 0 for no effect and ±100 for the full control effect; nearly all actives have a fitted effect of over 75% in size
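G9a (20 nM) was preincubated 15 min with compound, then reacted 2 h at room temperature with 500 nM biotin-H3K9 peptide and 20 µM SAM. Monomethyl-H3K9 detected by AlphaScreen using anti-H3K9me1 antibody.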
Sfp PPTase inh: Sfp phosphopantetheinyl transferase inhibition | Biochemical Sfp PPTase activity, qHTS | Potency, µM, for inactives: largest response in the series, negative = inhibition, usual class: inhibitors | 310,000 tested, 3.5% active | AID 1490;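 also: the enzyme is Sfp with the accession as filed and its product quenches rhodamine fluorescence; 0% = enzyme reaction without inhibitor and -100% = no enzyme wells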
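Step 1, compound plus 15 nM Sfp-PPTase, 15 min, room temperature. Step 2, add rhodamine-CoA (5 uM) and BHQ-2-YbbR (12.5 uM). Step 3, read 525/598 nm fluorescence at 0 and 30 min.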
PLK1 PBD inh: inhibitors of human PLK1 polo-box domain binding; Potency, µM, for the others: max response, negative = inhibition, most hits filed as inhibitors; 360,000 tested, 2.8% active; Plk1 PBD binding of FITC phosphopeptide, fluorescence polarization; AID 720504; P53350; also: series mostly up to about 57 µM; % is scaled to controls: 0 for no effect and ±100 for the full control effect; nearly all actives have a fitted effect of over 65% in size
BAZ2B block: blocks human BAZ2B; 360,000 tested, 4.4% active; Potency, µM (titrated, usually from 114 µM), for the others: at the highest dose activity change, negative = inhibition, actives largely listed as inhibitors; AlphaScreen BAZ2B-H3K14Ac peptide displacement; Q9UIF8; also: % is scaled to controls: 0 for no effect and ±100 for the full control effect; nearly all actives have a fitted effect of over 60% in size
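Complex of BAZ2B and biotin-H3K14Ac (50 nM apiece) forms over 30 min at RT, then faces library compounds up to 110 uM for another 30 min; AlphaScreen beads added, 20 min dark incubation, luminescence read.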
JMJD2A Tudor inh: JMJD2A Tudor domain (human) inhibition | O75164 | AlphaScreen JMJD2A-Tudor / H3K4me3 peptide binding | Potency, µM (titrated, usually from 114 µM), for the others: at the top dose activity change, negative = inhibition, usual class: inhibitors | 390,000 tested, 4.4% active; also: % is scaled to controls: 0 for no effect and ±100 for the full control effect; nearly all actives have a fitted effect of over 50% in size
Starred values were filed as active, the others as inactive; ! = not active in a repeat; [ ] = dose if it differs, or a comment. Shown are actives, neighbours in structure and some others; about 12% of the full set was active somewhere. Calls follow the shape of the dose curve; as a rule, active = well fitted curve in the direction sought with a large enough effect; inconclusive = small, poorly fitted or top-dose-only effect, or another doubt; inactive = no such curve, though single readings can be large; an effect the other way counts as inactive or inconclusive. Potency is read from the fitted curve at half-maximal effect.

`N#Cc1c(NC(=O)CCCC(=O)O)sc2c1CCCCC2` gave HP1b binding inh 10%, G9a inh 29%[59 µM], Sfp PPTase inh 56µM*, PLK1 PBD inh -13%, BAZ2B block 23% and JMJD2A Tudor inh 0%.
COc1cc(/C=N/NC(=O)CC(=O)NC2CCCCC2)ccc1O was read as HP1b binding inh 3%, G9a inh 19%, Sfp PPTase inh 8%, PLK1 PBD inh -14%, BAZ2B block -4% and JMJD2A Tudor inh -4%.
`C/C(=C\C(=O)c1ccccc1)Nc1ccc(O)cc1` gave HP1b binding inh -36%, G9a inh 28µM*, Sfp PPTase inh -21%, PLK1 PBD inh -7%, BAZ2B block inconclusive and JMJD2A Tudor inh inconclusive.
For CC(NCCC(c1ccccc1)c1ccccc1)c1ccccc1 (stereo unspecified) the results were HP1b binding inh 41%, G9a inh inconclusive, Sfp PPTase inh 25µM*!, PLK1 PBD inh -2%, BAZ2B block -14% and JMJD2A Tudor inh -6%.
For Cc1cc(N2Cc3ccccc3C2)ccc1C=O the results were HP1b binding inh -7%, G9a inh 50µM*, Sfp PPTase inh 16%, PLK1 PBD inh -9%, BAZ2B block -21% and JMJD2A Tudor inh -17%.
`Cc1occc1C(=O)NCCCCc1ccccc1` gave HP1b binding inh 37%, G9a inh -20%[12.7 µM], Sfp PPTase inh 18µM*, PLK1 PBD inh -29%, BAZ2B block -31% and JMJD2A Tudor inh -6%.
Screening Cc1ccc(S(=O)(=O)c2c(O)c3ccc(C(=O)O)cc3[nH]c2=O)cc1 returned HP1b binding inh 40%, G9a inh inconclusive, Sfp PPTase inh 17%, PLK1 PBD inh 1%, BAZ2B block -3% and JMJD2A Tudor inh 0%.
COc1ccc(CCNC(=O)CCc2c(C)nc3c4cccnc4nn3c2C)cc1OC was read as HP1b binding inh 30%, G9a inh -2%[59 µM], BAZ2B block -4% and JMJD2A Tudor inh -15%.
`O=C(NCC(=O)N1CCN(C(=O)c2ccco2)CC1)c1ccc(Br)cc1` gave HP1b binding inh -12%[57 µM], Sfp PPTase inh 9%, PLK1 PBD inh 21µM*, BAZ2B block 4% and JMJD2A Tudor inh -22%.
`COC(=O)C1=C(O)/C(=C\c2sccc2C)N=C1C` gave HP1b binding inh 12%, G9a inh 17%, Sfp PPTase inh 5%, PLK1 PBD inh -2%, BAZ2B block -22% and JMJD2A Tudor inh -4%.
For O=C(NNc1c(Cl)cccc1Cl)c1cccs1 the results were HP1b binding inh 14%, G9a inh 11µM*, Sfp PPTase inh 6%, PLK1 PBD inh -10%, BAZ2B block 25% and JMJD2A Tudor inh inconclusive.
For O=C(NC(=S)Nc1ccccc1N1CCCC1)c1ccco1 the results were HP1b binding inh inconclusive, Sfp PPTase inh 32µM*, PLK1 PBD inh inconclusive, BAZ2B block 40µM* and JMJD2A Tudor inh inconclusive.
CN1CCc2c(cc(O)c(O)c2Cl)C(c2cccc(Cl)c2)C1 (stereo unspecified) was read as G9a inh 8.9µM*.
Screening O=C(OCn1ncc(Cl)c(Cl)c1=O)c1cccc(C(F)(F)F)c1 returned HP1b binding inh 39%, G9a inh inconclusive, Sfp PPTase inh 13%, PLK1 PBD inh inconclusive, BAZ2B block -35% and JMJD2A Tudor inh 24%.
Screening O=S(=O)(CCN1CCN(c2ccccc2O)CC1)c1cc(Cl)ccc1Cl returned HP1b binding inh 22%, G9a inh 45µM*, PLK1 PBD inh -5%, BAZ2B block 1% and JMJD2A Tudor inh -22%.
O=C(c1ccc(Cl)c(Cl)c1)N1CCC(=O)N(C(CO)Cc2ccccc2)CC1 (stereo unspecified) was read as HP1b binding inh -22%, PLK1 PBD inh 27µM* and JMJD2A Tudor inh 35µM*.
For CN(C)C=C1C(=O)c2ccccc2C1=O the results were HP1b binding inh 34%, G9a inh inconclusive, Sfp PPTase inh 5%, PLK1 PBD inh 0%, BAZ2B block -2% and JMJD2A Tudor inh -7%.
`CCOc1cc(C2NN=C(c3ccc(C)cc3)S2)ccc1O` (stereo unspecified) gave HP1b binding inh 32%, G9a inh 19%[59 µM], Sfp PPTase inh -10%, PLK1 PBD inh inconclusive, BAZ2B block -3% and JMJD2A Tudor inh -12%.
Screening CCOC(=O)CNC(=O)c1cc2c(=O)n(CC)c3ccccc3c2s1 returned HP1b binding inh 22%, G9a inh 8%[59 µM], BAZ2B block -2% and JMJD2A Tudor inh -14%.
For COc1ccc(C)cc1NC(=O)C(Cc1ccccc1)NS(=O)(=O)c1cccs1 (stereo unspecified) the results were HP1b binding inh 12%[57 µM], G9a inh 26%[59 µM], BAZ2B block 9% and JMJD2A Tudor inh -17%.
`Cc1noc(C)c1CCC(=O)N1CCCC(N2CCN(c3ccc(F)cc3)CC2)C1` (stereo unspecified) gave HP1b binding inh 19%, G9a inh 20%, Sfp PPTase inh 7%, PLK1 PBD inh 2%, BAZ2B block -5% and JMJD2A Tudor inh -7%.
Screening C/C(CC(=O)NC1CCCCC1)=N\NC(=O)c1ccccn1 returned HP1b binding inh 35%, Sfp PPTase inh 89µM*, PLK1 PBD inh -9%, BAZ2B block -30% and JMJD2A Tudor inh inconclusive.
Screening COc1ccc(C2=Nn3c(nnc3-c3ccc(OC)cc3OC)SC2)c(OC)c1 returned Sfp PPTase inh 5% and JMJD2A Tudor inh -25%.
Cc1c(Cl)c(-c2n[nH]c(=S)n2Cc2ccco2)nn1C was read as HP1b binding inh 20%, G9a inh 7.9µM*, Sfp PPTase inh -9%, PLK1 PBD inh -7%, BAZ2B block -9% and JMJD2A Tudor inh 8.9µM*.
CCOC(=O)c1ccc(N2C(=O)c3[nH]nc(-c4ccc(OC)cc4)c3C2c2cccc(O)c2)cc1 (stereo unspecified) was read as HP1b binding inh 28%, G9a inh -20%[59 µM] and JMJD2A Tudor inh -29%.
For O=C(C(=O)N1CCN(c2cccc(Cl)c2)CC1)c1c[nH]c2ccccc12 the results were HP1b binding inh 27%, G9a inh inconclusive, Sfp PPTase inh 5%, PLK1 PBD inh 2% and JMJD2A Tudor inh -32%.
